For assay [1], the system named is Aerobactin synthetase IucA (Klebsiella pneumoniae). Kind of assay: IucA aerobactin synthetase inhibitors, biochemical, Tocris library, absorbance (AID 1345561; call rule not given here;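 further: 100% = enzyme without compound and 0% = no enzyme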). To be noted: purified IucA enzyme assay, absorbance (OD) read-out; stronger effect = lower value;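 tested at 8 µM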.
The nature of assay [2]: sensitizers of A549 cells to miR-34 induction, primary screen, imaging, A549 dox-inducible miR-34, nuclei and caspase counts (AID 1347080). To be noted: A549 miR-34 inducible, Hoechst nuclei count, 48 h.
Assay [3] in a line: viability rescue of complex I mutant cybrids, primary screen, cell-based, galactose medium, ATP luminescence (AID 1645843;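 active means z-score of at least 1.8 in each of two replicates, scored against plate mean and spread of sample wells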;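 further: positive z means more ATP and so rescue of galactose-driven cybrid death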). To be noted: complex I mutant cybrid cells, 72 h, stronger effect = higher value.
Setting [4] is: stronger effect = lower value, cell number ratio, induced over uninduced.
[5] abbreviates: measured here: relative caspase fold change +Dox/-Dox.
Where [6] appears, read: measured here: total cells with miR-34 induction, stronger effect = lower value.
[7] abbreviates: measured here: total cells without miR-34 induction.

Values joined by “and” are separate entries in the source; they are usually repeats but may differ in a detail not shown here. Equal values may be shown once. Active and inactive are the calls of the source.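 How the source made its calls, unless noted: active means compounds whose cell count with miR-34 switched on is under 0.7 times the count with it off; inactive means the rest.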

The remaining activity is the signal under treatment as a percentage of the control signal.

Take `Cn1ccc2cc(NC(=O)Nc3cccnc3)ccc21`: in assay [1], the remaining activity was 111% (inactive). Moreover, the fold change in assay [2] (setting [4]) was 0.984 (inactive); in assay [2] (setting [5]), 0.852. Also, the cell count was 8400 in assay [2] (setting [6]) and 8540 in assay [2] (setting [7]). In addition, in assay [3], the z-score was 0.405 (inactive).

Turning to `Cc1cc(C)c(S(=O)(=O)Nc2ccccc2C(F)(F)F)c(C)c1`, the remaining activity in assay [1] is 96.1% (inactive). The fold change was 0.879 (inactive) in assay [2] (setting [4]) and 0.932 in assay [2] (setting [5]). In addition, the cell count in assay [2] (setting [6]) was determined as 6450; in assay [2] (setting [7]), 7330. For the same molecule, in assay [3], the z-score was 1.2 (inactive).

On to `CC(C)C[C@H](NC(=O)N1CCCCCC1)C(=O)N[C@H](Cc1cn(C)c2ccccc12)C(=O)N[C@H](Cc1ccccn1)C(=O)O`, for which, in assay [1], the remaining activity was 87.9% (inactive). Further, the fold change in assay [2] (setting [4]) is 0.819 (inactive); in assay [2] (setting [5]), 0.926. The cell count worked out at 7880 in assay [2] (setting [6]) and 9620 in assay [2] (setting [7]). Besides, the z-score in assay [3] is 1.25 (inactive).

For the molecule `COc1ccc(NC(=O)c2ccc(-c3ccc(-c4noc(C)n4)cc3C)cc2)cc1OCCN(C)C`, in assay [1], the remaining activity is 128% (inactive). Besides, the values for the fold change in assay [2] (setting [4]) and in assay [2] (setting [5]) were 1.2 (inactive) and 1.18, respectively. In addition, the cell count in assay [2] (setting [6]) turned out to be 1160; in assay [2] (setting [7]), 962. Further, the z-score in assay [3] is -0.765 (inactive).

As to `CC(C)n1nnc2cc(C(=O)O)ccc21`, in assay [1], the remaining activity was 115% (inactive). Also, the fold change in assay [2] (setting [4]) is 0.911 (inactive); in assay [2] (setting [5]) it was 1.97. For the same molecule, the cell count in assay [2] (setting [6]) was 7770; in assay [2] (setting [7]), 8530. In addition, the z-score in assay [3] was 0.275 (inactive).

For the molecule `CC(C)N1CCN(c2ccc(C(=O)c3c(-c4ccc(O)cc4)sc4cc(O)ccc34)cc2)CC1`, in assay [1], the remaining activity is 105% (inactive). In addition, the fold change in assay [2] (setting [4]) is 0.989 (inactive); in assay [2] (setting [5]), 1.64. Also, the cell count in assay [2] (setting [6]) stood at 6900; in assay [2] (setting [7]), 6980. Further, in assay [3], the z-score was -0.43 (inactive).

As to `CC(C)c1ccc2c(c1)CC[C@H]1[C@](C)(CN)CCC[C@]21C`, the remaining activity in assay [1] was 101% (inactive). Besides, the fold change in assay [2] (setting [4]) was 0.931 (inactive) and 0.9 (inactive); in assay [2] (setting [5]) it was 0.286 and 1.62. The cell count in assay [2] (setting [6]) was 5370 and 346; in assay [2] (setting [7]), 5760 and 384. The z-score in assay [3] is -0.56 (inactive).

As for `N[C@@H](C(=O)O)[C@@H](OCc1ccccc1)C(=O)O` (racemic), the remaining activity in assay [1] is 110% (inactive). Also, the values for the fold change in assay [2] (setting [4]) and in assay [2] (setting [5]) were 0.921 (inactive) and 1.02, respectively. In addition, the cell count in assay [2] (setting [6]) turned out to be 8010; in assay [2] (setting [7]), 8700. Also, the z-score in assay [3] is 0.315 (inactive).

Take `N#Cc1ccc(NCCNCC(=O)N2CCC[C@H]2C#N)nc1`: the remaining activity in assay [1] was 110% (inactive). The fold change was 0.825 (inactive) in assay [2] (setting [4]) and 2.19 in assay [2] (setting [5]). For the same molecule, the cell count in assay [2] (setting [6]) turned out to be 8330; in assay [2] (setting [7]) it was 10100. For the same molecule, the z-score in assay [3] was 0.41 (inactive).

In the case of `CN1CCN(C(=O)c2nc3ccc(Cl)cc3[nH]2)CC1`, the remaining activity in assay [1] is 102% (inactive). Besides, the values for the fold change in assay [2] (setting [4]) and in assay [2] (setting [5]) were 0.91 (inactive) and 1.56, respectively. Moreover, the cell count in assay [2] (setting [6]) turned out to be 8900; in assay [2] (setting [7]), 9780. In assay [3], the z-score was 0.84 (inactive).

Turning to `COc1ccccc1N1CCN(CCCCN2C(=O)CCC2=O)CC1`, in assay [1], the remaining activity is 103% (inactive). For the same molecule, the fold change in assay [2] (setting [4]) is 0.855 (inactive); in assay [2] (setting [5]), 0.698. For the same molecule, the cell count in assay [2] (setting [6]) was 8300; in assay [2] (setting [7]), 9700. Also, the z-score in assay [3] was -0.25 (inactive).

In the case of `N[C@H]1CCN(O)C1=O`, in assay [1], the remaining activity is 122% (inactive). The fold change is 1.02 (inactive) in assay [2] (setting [4]) and 0.709 in assay [2] (setting [5]). In addition, the cell count in assay [2] (setting [6]) is 8480; in assay [2] (setting [7]), 8300. For the same molecule, the z-score in assay [3] was -0.005 (inactive).

For the molecule `Cc1cc(C)cc(C(=O)N(C)[C@H](Cc2ccc(-c3ccccc3)cc2)C(=O)N[C@@H](Cc2c[nH]c3ccccc23)C(=O)O)c1`, the remaining activity in assay [1] was 125% (inactive). Also, the figures for the fold change in assay [2] (setting [4]) and in assay [2] (setting [5]) were 0.884 (inactive) and 0.967, respectively. Further, the cell count was 8970 in assay [2] (setting [6]) and 10100 in assay [2] (setting [7]). For the same molecule, in assay [3], the z-score is 7.92 (active).

Regarding `C=CCN1CCN(c2nc3ccccc3nc2C#N)CC1`, the remaining activity in assay [1] is 112% (inactive). The fold change in assay [2] (setting [4]) was 0.901 (inactive); in assay [2] (setting [5]), 1.37. In addition, the cell count was determined as 8950 in assay [2] (setting [6]) and 9930 in assay [2] (setting [7]). Further, the z-score in assay [3] was 0.335 (inactive).

`O=C(O)c1c(Sc2ccccc2)c2cc(Cl)ccc2n1Cc1ccc(Cl)cc1`: the remaining activity in assay [1] was 122% (inactive). Also, the fold change was 0.94 (inactive) in assay [2] (setting [4]) and 1.45 in assay [2] (setting [5]). For the same molecule, the values for the cell count in assay [2] (setting [6]) and in assay [2] (setting [7]) were 6730 and 7160, respectively. In addition, the z-score in assay [3] was 1.25 (inactive).

Consider `O=C(O)COc1cccc(-c2ocnc2-c2nc(-c3ccccc3)c(-c3ccccc3)o2)c1`, for which the remaining activity in assay [1] was 118% (inactive). The fold change is 0.961 (inactive) in assay [2] (setting [4]) and 0.827 in assay [2] (setting [5]). The cell count in assay [2] (setting [6]) worked out at 8540; in assay [2] (setting [7]), 8890. The z-score in assay [3] is 0.465 (inactive).

Take `CCc1cc(C(C)=O)c(O)cc1OCCCCCC(C)(C)c1nn[nH]n1`: the remaining activity in assay [1] was 116% (inactive). The fold change in assay [2] (setting [4]) was 0.891 (inactive); in assay [2] (setting [5]) it was 1.51. Moreover, the cell count is 7060 in assay [2] (setting [6]) and 7920 in assay [2] (setting [7]). In addition, the z-score in assay [3] was -0.21 (inactive).

Turning to `O=C(Nc1cccc2cccnc12)c1ccc(N2C(=O)[C@@H]3[C@H](C2=O)[C@@H]2C=C[C@H]3C2)cc1`, the remaining activity in assay [1] is 115% (inactive). The fold change is 1 (inactive) in assay [2] (setting [4]) and 0.754 in assay [2] (setting [5]). The cell count stood at 6560 in assay [2] (setting [6]) and 6550 in assay [2] (setting [7]). Moreover, the z-score in assay [3] was -0.025 (inactive).

As to `CCOC(=O)NC[C@H](Cc1ccc(OCCc2nc(-c3ccccc3)oc2C)cc1)N/C(C)=C\C(=O)c1ccc(C(F)(F)F)cc1`, in assay [1], the remaining activity is 105% (inactive). Also, the fold change in assay [2] (setting [4]) was 1.05 (inactive); in assay [2] (setting [5]) it was 1.05. Moreover, the cell count came to 5130 in assay [2] (setting [6]) and 4910 in assay [2] (setting [7]). Also, the z-score in assay [3] was -0.305 (inactive).

Turning to `Cc1ccc(NC(=O)C(C)C)cc1C1CCN(Cc2ccc(Oc3ccc(F)c(F)c3)cc2)CC1`, in assay [1], the remaining activity is 107% (inactive). The figures for the fold change in assay [2] (setting [4]) and in assay [2] (setting [5]) were 1.03 (inactive) and 0.737, respectively. In addition, the values for the cell count in assay [2] (setting [6]) and in assay [2] (setting [7]) were 1330 and 1290, respectively. Also, the z-score in assay [3] is -0.705 (inactive).

Turning to `CCN(CC)c1ccc(/C=N/NC(=O)c2ccc(O)cc2)cc1`, in assay [1], the remaining activity was 100% (inactive). The fold change in assay [2] (setting [4]) was 0.945 (inactive); in assay [2] (setting [5]), 1.02. The results for the cell count in assay [2] (setting [6]) and in assay [2] (setting [7]) were 5490 and 5810, respectively. Further, in assay [3], the z-score was 0.055 (inactive).

As for `COc1cccc(CCc2ccccc2OCC[C@@H]2C[C@@H](O)CN2C)c1`, the remaining activity in assay [1] is 109% (inactive). The fold change in assay [2] (setting [4]) is 1.04 (inactive); in assay [2] (setting [5]), 0.632. In addition, the cell count in assay [2] (setting [6]) was found to be 7340; in assay [2] (setting [7]), 7050. Moreover, in assay [3], the z-score was -0.705 (inactive).

(Values after PubChem BioAssay.)
